Consider 19 compounds from PubChem BioAssay.

Structures are written as SMILES. Values joined by “and” are separate entries in the source; they are usually repeats but may differ in a detail not shown here. Equal entries are not always repeated. Records with an inconclusive call do not appear. Active and inactive are the calls of the source. Unless noted, no cut-off is given here; in the data, nearly all actives have AC50 up to about 26 µM.

Assay [1] is described as follows: viability loss in pontine glioma line – cell-based, SU-DIPG-XVII, MIPE5.0, CellTiter-Glo, qHTS, dose response (AID 1347060).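 For AC50: cells exposed to compound for 48 hours before viability readout.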 The settings on record: CellTiter-Glo ATP luminescence. In general terms: ATP-based viability assays read luminescence as a measure of living cells.
Assay [2] can be described thus: viability loss in pontine glioma line – cell-based, SU-DIPG-XIII, MIPE5.0, CellTiter-Glo, qHTS, dose response (AID 1347064; cut-off not given, nearly all actives have AC50 up to about 23 µM;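 for AC50: cells exposed to compound for 48 hours before the viability read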). The settings on record: CellTiter-Glo ATP luminescence.
Assay [3] can be described thus: viability loss in pontine glioma line – cell-based, SU-DIPG-XXV, MIPE5.0, CellTiter-Glo, qHTS, dose response (AID 1347065).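 Note: cells exposed to compound for 48 hours before ATP readout.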 The settings on record: CellTiter-Glo ATP luminescence.
Assay [4] can be described thus: JHH-DIPG-1 glioma cell viability, MIPE5.0 library, CellTiter-Glo luminescence, qHTS (AID 1347067).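 Note: cells exposed to compound for 48 hours before readout.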 The settings on record: JHH-DIPG-1 glioma viability, CellTiter-Glo ATP luminescence.
A short description of assay [5]: MELAS cybrid and Rieske KO viability enhancers – cell-based, MELAS cybrids, Rieske KO mouse fibroblasts, CellTiter-Glo, primary screen (AID 1508586;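 active = mean z-score across replicates of 1.96 or higher in either the MELAS or the Rieske mutant cell line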;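 note: z relative to plate mean and SD of compound and empty wells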). The settings on record: low glucose.
In assay [6] the target is NAD(+) hydrolase SARM1 (Homo sapiens) (UniProt Q6SZW1). Put plainly: blocking NAD cleavage by SARM1 SAM-TIR – cell lysate, NAD-Glo luminescence (AID 1508614;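 active = compound whose remaining NAD level is above about 45 nM, limit read from the data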;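 note: higher remaining NAD means stronger inhibition of SARM1 NADase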). The conditions noted are these: SAM-TIR HEK293T lysate NADase, at 1 µM, stronger effect = higher value.
The nature of assay [7]: growth inhibition of DIPG cells – cell-based, MIPE5.0 library, qHTS (AID 1347068; cut-off not given, nearly all actives have IC50 up to about 30 µM;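 for IC50: cells exposed to compound for 48 hours before viability readout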). The settings on record: SU-DIPG-XXV viability.
Assay [8] is described as follows: viability loss in pontine glioma line – cell-based, JHH-DIPG-1, MIPE4.0, CellTiter-Glo, qHTS, dose response (AID 1347062; cut-off not given, nearly all actives have AC50 up to about 27 µM;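 for AC50: cells exposed to compound for two days before readout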). The settings on record: JHH-DIPG-1 viability, CellTiter-Glo ATP luminescence.
Assay [9] is described as follows: growth inhibition of DIPG cells – cell-based, MIPE4.0 library, CellTiter-Glo luminescence, qHTS (AID 1347066; cut-off not given, nearly all actives have AC50 up to about 30 µM;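 note: cells exposed to compound for 48 hours before readout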). The settings on record: SU-DIPG-VI viability, CellTiter-Glo ATP luminescence.
A short description of assay [10]: viability loss in pontine glioma line – cell-based, SU-DIPG-IV, MIPE4.0, CellTiter-Glo, qHTS, dose response (AID 1347063; cut-off not given, nearly all actives have AC50 up to about 30 µM;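 note: compound exposure lasted 48 hours before the viability readout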). The conditions noted are these: CellTiter-Glo ATP luminescence.
The nature of assay [11]: viability loss with induced miR-34 in A549 – imaging, A549 dox-inducible miR-34, nuclei and caspase counts, primary screen (AID 1347080;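 active = compounds whose cell count with miR-34 switched on is under 0.7 times the count with it off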). The settings on record: A549 miR-34 inducible, Hoechst nuclei count, 48 h.
A short description of assay [12]: compounds altering HSF1 focus formation in cells – imaging, Selleck Cancer Library (AID 1347162; in the data active = plate-normalised HSF1 focus index below about 0.46). The settings on record: human cells, HSF1 nuclear foci imaging, at 10 µM; SSMD: measured here: HSF1 foci SSMD mean; cell count: measured here: cell number; plate-normalised HSF1 focus index: stronger effect = lower value.
Assay [13] is described as follows: viability loss in pontine glioma line – cell-based, SU-DIPG-XIII, MIPE4.0, CellTiter-Glo, qHTS, dose response (AID 1347061; cut-off not given, nearly all actives have AC50 up to about 37 µM;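 note: cells exposed to compound for 48 hours before readout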). The settings on record: CellTiter-Glo ATP luminescence.
Where [14] appears, read: MELAS cybrid survival, CellTiter-Glo 48 h, stronger effect = higher value.
The mark [15] stands for this setting: Rieske KO mouse fibroblast survival, CellTiter-Glo 72 h.
Setting [16] is: measured here: relative caspase fold change +Dox/-Dox.
[17] abbreviates: measured here: total cells with miR-34 induction, stronger effect = lower value.
Where [18] appears, read: measured here: total cells without miR-34 induction.
Setting [19] is: stronger effect = lower value, cell number ratio, induced over uninduced.

NAD(+) hydrolase SARM1 (Homo sapiens), sequence (Q6SZW1 whole entry, looked up): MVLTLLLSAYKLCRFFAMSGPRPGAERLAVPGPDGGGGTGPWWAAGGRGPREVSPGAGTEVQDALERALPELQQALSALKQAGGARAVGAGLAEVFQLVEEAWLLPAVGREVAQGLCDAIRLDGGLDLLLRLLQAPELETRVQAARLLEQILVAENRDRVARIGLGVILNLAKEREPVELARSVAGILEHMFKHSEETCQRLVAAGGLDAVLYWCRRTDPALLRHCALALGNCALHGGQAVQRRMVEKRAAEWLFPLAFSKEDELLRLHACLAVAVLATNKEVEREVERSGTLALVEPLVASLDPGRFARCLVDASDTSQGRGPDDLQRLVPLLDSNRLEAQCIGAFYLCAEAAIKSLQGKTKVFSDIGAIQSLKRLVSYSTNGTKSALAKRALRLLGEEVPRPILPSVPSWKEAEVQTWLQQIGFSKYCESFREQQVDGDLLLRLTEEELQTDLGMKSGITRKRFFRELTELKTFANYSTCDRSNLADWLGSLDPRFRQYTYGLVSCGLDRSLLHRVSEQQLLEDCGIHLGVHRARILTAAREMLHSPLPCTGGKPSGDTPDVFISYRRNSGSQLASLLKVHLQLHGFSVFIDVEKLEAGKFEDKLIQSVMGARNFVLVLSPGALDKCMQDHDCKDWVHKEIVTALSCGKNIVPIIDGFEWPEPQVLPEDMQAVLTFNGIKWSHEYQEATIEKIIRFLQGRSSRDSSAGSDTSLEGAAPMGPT

As a reminder, the AC50 is the concentration giving half of the maximal activity seen. `C[C@@H]1O[C@@H](O[C@@H]2C=C3CC[C@@H]4[C@H](CC[C@]5(C)[C@@H](c6ccc(=O)oc6)CC[C@]45O)[C@@]3(C)CC2)[C@H](O)[C@H](O)[C@H]1O`: the AC50 in [1] is 0.0148 µM (active); in assay [2], 0.0166 µM (active); in assay [3], 0.0186 µM (active); in assay [4], 0.0118 µM (active). Also, the z-score in assay [5] (setting [14]) is 1.14 (inactive); in [5] (setting [15]), -0.344. Moreover, the remaining NAD in assay [6] is 10 nM (inactive).
With `Cc1ncc(OC[C@@]2(c3cccc(F)c3)C[C@H]2C(=O)Nc2ccc(F)cn2)c(C)n1`, the result in assay [1], in assay [2], in assay [3], in [4] and in assay [7] was inactive.
Take `Cn1c(CCCCCCC(=O)NO)nc2cc(N(CCCl)CCCl)ccc21`: the AC50 in assay [1] and in assay [4] was 9.34 µM (active) each time. Further, the compound was classed as inactive in [7].
As to `COc1cc(C)[nH]c(=O)c1CNC(=O)c1c(C)n([C@H](C)C2CCOCC2)c2ccccc12`, the result in [1], in assay [2], in assay [3] and in assay [4] was inactive.
For orientation: IC50 means the concentration that gives 50% inhibition. Consider `O=C(Nc1ccncc1)C(=O)c1cn(Cc2ccc(Cl)cc2)c2ccccc12`, for which the AC50 in assay [1] was 0.295 µM (active); in assay [8], 0.296 µM (active); in assay [2] it was 1.66 µM (active); in assay [3], 0.148 µM (active); in [4], 0.417 µM (active). The result in assay [9] was inactive. For the same compound, in [7], the IC50 was 0.372 µM (active).
With `CC1=C2C[C@H]3[C@@H](CC=C4C[C@@H](O)CC[C@@]43C)[C@@H]2CC[C@]12O[C@@H]1C[C@H](C)CN[C@H]1[C@H]2C`, the outcome in assay [1], in [8], in [10], in assay [2], in assay [3] and in assay [9] was inactive. Moreover, the call in assay [4] and in assay [7] was inactive. For the same compound, the fold change in assay [11] (stronger effect = lower value) is 0.912 (inactive); in [11] (setting [16]), 0.801. Also, the cell count in [11] (setting [17]) worked out at 4470; in assay [11] (setting [18]), 4900; in assay [12], 7300. The SSMD in assay [12] turned out to be 2.32. In addition, the plate-normalised HSF1 focus index in [12] is 1.08 (inactive).
As to `CC[C@H]1/C=C\C=C/C[C@@H](C)[C@H](O)[C@@](C)(O)C(=O)[C@@H](C)[C@H](O)[C@@H](C)C(=O)[C@@H](C)[C@H](O)[C@@H](C)/C=C/C(=O)O[C@@H]2[C@H](C)[C@H](CC1)O[C@]1(CC[C@H](C)[C@H](C[C@@H](C)O)O1)[C@H]2C`, the AC50 was 10.5 µM (active) in assay [1]; 20.9 µM (active) in [8]; 10.5 µM (active) in [10]; 7.42 µM (active) in assay [2]; 0.00525 µM (active) in [3]; 6.62 µM (active) in assay [9]. Also, the AC50 in assay [4] is 0.0661 µM (active).
Take `COc1cc2c(cc1F)C(c1ccccc1Cl)=Nc1c(n[nH]c1C)N2`: the results for the AC50 in assay [1], in [3] and in [4] were 5.25 µM (active), 13.2 µM (active) and 14.8 µM (active), respectively. For the same compound, the result in assay [7] was inactive.
For the compound `CC1(C)CC[C@]2(NC(=O)C(C)(F)F)CC[C@]3(C)[C@H](C(=O)C=C4[C@@]5(C)C=C(C#N)C(=O)C(C)(C)[C@@H]5CC[C@]43C)[C@@H]2C1`, the AC50 is 7.42 µM (active) in assay [1], 10.5 µM (active) in assay [2], 9.34 µM (active) in assay [3] and 7.42 µM (active) in assay [4]. The IC50 in assay [7] was 11.8 µM (active).
Consider `O=C(NCCCNc1nc(Nc2ccc(N3CCOCC3)cc2)ncc1C1CC1)C1CCC1`, for which the AC50 in assay [1] was 20.9 µM (active); in [3], 16.6 µM (active); in [4], 14.8 µM (active).
`CN1[C@@H]2CC(O)C[C@H]1[C@@H]1O[C@@H]12` (stereo partly specified): the compound was called inactive in [1], in assay [2], in assay [3], in assay [4] and in [7]. In addition, the AC50 in [10] and in assay [9] was 16.6 µM (active) in each case. The fold change in assay [11] (setting [19]) is 0.909 (inactive) and 0.934 (inactive); in [11] (setting [16]), 0.912 and 0.808. Besides, the cell count was 8400 and 9480 in assay [11] (setting [17]); 9240 and 10200 in assay [11] (setting [18]). In addition, the z-score was -0.234 (inactive) and -0.344 (inactive) in assay [5] (setting [14]); -0.606 and 0.658 in [5] (setting [15]).
Regarding `CNC(=O)c1ccc(N2C(=S)N(c3ccc(C#N)c(C(F)(F)F)c3)C(=O)C23CCC3)cc1F`, the compound was called inactive in assay [13], in [9] and in assay [7]. Moreover, the AC50 in assay [8] was 10.5 µM (active); in [10], 9.35 µM (active).
In the case of `C[C@@H]1[C@H](O)[C@@H](C)C=CC=CCCC=CC=CC=CC=C[C@H](O[C@H]2O[C@@H](C)[C@H](O)[C@@H](N)[C@H]2O)CC2O[C@](O)(C[C@@H](O)[C@H](O)CC[C@@H](O)C[C@@H](O)C[C@@H](O)CC(=O)O[C@H]1C)C[C@H](O)[C@H]2C(=O)O`, the result in [13], in [8], in assay [10] and in [9] was inactive.
As to `COc1cccc2c1[C@]13CCN(CC4CC4)[C@H](C2)[C@]1(OC)CCC(=O)C3`, the result in assay [13], in [8] and in assay [9] was inactive.
Turning to `CCOC(=O)Nc1ccc(NCc2ccc(F)cc2)cc1N`, the result in [13], in assay [2], in assay [3], in [9], in [4] and in assay [7] was inactive.
Consider `COc1ccc(CC2NCCc3cc(OC)c(OC)cc32)cc1OC` (stereo unspecified), for which the call in assay [13], in assay [10] and in [9] was inactive. Further, the fold change in [11] (setting [19]) was 0.988 (inactive); in assay [11] (setting [16]) it was 0.746. For the same compound, the figures for the cell count in [11] (setting [17]) and in assay [11] (setting [18]) were 9220 and 9330, respectively. Further, the z-score in [5] (setting [14]) was -0.321 (inactive); in assay [5] (setting [15]), 0.618.
`CC(C)(O)C(=O)Nc1ccc([N+](=O)[O-])c(C(F)(F)F)c1`: the AC50 in [13] was 11.8 µM (active). Besides, the call in assay [2], in assay [9] and in assay [7] was inactive.
Consider `CCOC(=O)c1c(/C(C#N)=C\N)c2ccc(Cl)c(Cl)c2n1C`, for which the result in assay [13], in [8], in assay [2], in assay [9], in [4] and in assay [7] was inactive.
In the case of `C=CCO/N=C(/C[C@H]1O[C@@H]2O[C@]3(C)CC[C@H]4[C@H](C)CC[C@@H]([C@H]1C)[C@@]24OO3)[C@H]1O[C@@H]2O[C@]3(C)CC[C@H]4[C@H](C)CC[C@@H]([C@H]1C)[C@@]24OO3`, the AC50 in [10] was 0.209 µM (active).
